Measured values taken from PubChem BioAssay (Tox21).
Inconclusive results are not listed. Entries that show only a call come without a potency. Active and inactive are the calls of the source. Calls come from the whole dose curve; as a rule, active = well fitted inhibition curve with a large enough effect in the repeat runs; inconclusive = weak or mixed curves; inactive = flat fitted curve, though single readings scatter.

Experiment: qHTS assay to identify small molecule HDAC inhibitors (AID 1259364); note: top concentration of the series differs between compounds; nearly all actives have a fitted effect of over 45% in size
Details: HCT-116 HDAC-Glo I/II luminescence, 2 h; series mostly up to 92.4 µM
Source text: U.S. Tox21 Program National Center for Advancing Translational Sciences [NCATS] NIH Chemical Genomics Center [NCGC] U.S. Environmental Protection Agency [EPA] National Institutes of Environmental Health Sciences [NIEHS] National Toxicology Program [NTP] U.S. Food and Drug Administration [FDA] Tox21 Assay Overview: Histone deacetylases (HDACs) are a group of epigenetic enzymes that regulate gene expression by histone deacetylation. HDACs are capable of introducing epigenetic modifications and such aberrations contribute to the onset and progression of several human diseases, thus making HDACs a popular therapeutic target. For identifying endogenous class I/II HDAC inhibitors a homogenous, luminogenic HDAC I/II cell based assay was used to measure the relative activity of class I and II HDACs from cells. Wild type HCT-116 cells were used to screen Tox21 libraries for identifying class I/II HDAC inhibitors.
Tox21 Assay Protocol Summary: HCT-116 cells were dispensed at 1,500 per well in 5uL of culture medium into white solid bottom 1536-well plates (Greiner Bio-One, Monroe, NC) using a Multidrop Combi (Thermo Scientific, Waltham, MA) dispenser. The assay plates were incubated at 37 C and 5% CO2 for an overnight, and then 23nL of compounds dissolved in DMSO and positive control were transferred using a Pintool station (Wako, San Diego, CA). The assay plates were incubated at 37C and 5% CO2 for 2hr. After compound treatment, 4uL of HDAC-Glo reagent (Promega Corporation, Madison, WI) was added to each well of the assay plates using Flying Reagent Dispenser (FRD, Aurora Discovery, San Diego, CA) and incubated the assay plates at room temperature for 30min. The luminescence signal was quantified using a ViewLux plate reader (Perkin Elmer, Shelton, CT).

| SMILES | Potency | activity change, negative = inhibition |
| --- | --- | --- |
| NC(=O)Cc1cccc(C(=O)c2ccccc2)c1N | inactive | – |
| CC1(C)S[C@@H]2[C@H](NC(=O)C(C(=O)O)c3ccccc3)C(=O)N2[C@H]1C(=O)O (stereo not given in full) | inactive | – |
| CC(=O)Nc1ccc(C)c(Cl)c1 | inactive | – |
| CCCCCCC | inactive | – |
| CC1=C(CC(=O)O)c2cc(F)ccc2/C1=C\c1ccc(S(C)(=O)=O)cc1 | inactive | – |
| COC(=O)c1ccc2cc(C(=O)OC)ccc2c1 | – | -8.76% [at 19 µM] (inactive) |
| NCCCN1CCN(CCCN)CC1 | inactive | – |
| CCCc1c2oc(C(=O)O)cc(=O)c2cc2c(=O)cc(C(=O)O)n(CC)c12 | inactive | – |
| CC1(C)O[C@@H]2C[C@H]3[C@@H]4CCC5=CC(=O)CC[C@]5(C)[C@@]4(F)[C@@H](O)C[C@]3(C)[C@]2(C(=O)CCl)O1 | inactive | – |
| FC(F)(F)c1ccccc1 | inactive | – |
| COc1ccccc1OCC(O)COC(N)=O (stereo not given) | inactive | – |
| C[C@@H](N)C(=O)O | inactive | – |
| CCC1(C)NC(=O)NC1=O (stereo not given) | inactive | – |
| COc1cc(C)ccc1C(C)C | inactive | – |
| COC(=O)C(C)O (stereo not given) | inactive | – |
| CCCCCCCCc1ccc(S(=O)(=O)O)cc1 | inactive | – |
| C=O | inactive | – |
| CC(C)=CCC[C@](C)(O)[C@@H]1CC=C(C)CC1 | inactive | – |
| CC(C)CCCCCCc1ccc(OCCOCCO)cc1 | inactive | – |
| CCCN(CCC)C(=O)C(CCC(=O)O)NC(=O)c1ccccc1 (stereo not given) | inactive | – |

| SMILES | Potency | activity change, negative = inhibition |
| --- | --- | --- |
| CCN[C@H]1CN(CCCOC)S(=O)(=O)c2sc(S(N)(=O)=O)cc21 | inactive | – |
| c1ccc(CN(CC2=NCCN2)c2ccccc2)cc1 | inactive | – |
| CCCCNC(=S)NCCCC | inactive | – |
| CCOC(=O)NCCC[Si](OCC)(OCC)OCC | inactive | – |
| CCCCC1CCC(=O)O1 (stereo not given) | inactive | – |
| CC[C@H]1CC[C@H](NCc2cc3c(cc2OC)[C@H]2C[C@H]2C(=O)N3C)[C@H](c2ccccc2)N1 | inactive | – |
| Cc1ccc(C)c(N)c1 | inactive | – |
| CCCCN1C[C@H](O)[C@@H](O)[C@H](O)[C@H]1CO | inactive | – |
| O=C1CCC(C2CCCCC2)CC1 | inactive | – |
| O=C1CCCCC1C1CCCCC1 (stereo not given) | inactive | – |
| Cc1c(C(=O)NCCO)[n+](=O)c2ccccc2n1[O-] | inactive | – |
| Cc1cc(NS(=O)(=O)c2ccc(N)cc2)nc(C)n1 | inactive | – |
| OCCN(CCO)CCN(CCO)CCO | inactive | – |
| CCCCCCCOC(=O)CCC | inactive | – |
| CCc1cc(Cl)c(OC)c(C(=O)NC[C@@H]2CCCN2CC)c1O | inactive | – |
| O=C(Cl)c1cccc([N+](=O)[O-])c1 | inactive | – |
| Nc1cccc(S(=O)(=O)O)c1 | inactive | – |
| CCCCC(=O)O[C@]1(C(=O)CO)[C@H](C)C[C@H]2[C@@H]3CCC4=CC(=O)C=C[C@]4(C)[C@@]3(F)[C@@H](O)C[C@@]21C | inactive | – |
| CC/C=C\CCOC(=O)C(C)C | inactive | – |
| CCNCCO | inactive | – |
